Results reported in PubChem BioAssay (NCI).
Compounds without any hit were thinned out: in the full panel of roughly 83,000, 20% have a hit.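 Percent growth is the endpoint: 0 to 100 indicates growth inhibition (40 means 60% inhibition), 0 means no net growth, and negative values indicate cell death.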 A number with no mark means an inactive call. Calls of active or inactive are those of the source. Rule for the calls: active = growth percent below 10; inactive = the rest.

Tested on: A498 renal
Assay: NCI-60 one-dose screen, 48 h (100 = growth as untreated, 0 = no growth, -100 = all killed)
Details: 10 µM unless noted

Structure (SMILES) | growth
COc1ccc(Sc2ccc3[nH]c(=O)nc(N)c3c2)cc1 | 98.6%
CCN1C(=O)C2(Nc3ccccc3S2)c2cc(C)ccc21 (configuration not stated) | 138%
CCOC(=O)c1cn2c3c(cc(F)cc3c1=O)C(CC)c1ccccc1C2 (configuration not stated) | 89.5%
Cc1nn(CC(=O)O)c2c1C(=O)CC(C)(C)C2 | 97.8%
O=C1/C(=C/c2ccc(Oc3ccccc3)cc2)N=C(c2ccccc2)N1CCc1cccs1 | 59.7%
COc1cccc(C2C3=C(COC3=O)N(CCO)c3cc4c(cc32)OCO4)c1 (configuration not stated) | -5.85% (active)
COc1ccc2c(c1)c(=O)oc1c(C)c(OCC(C)=O)ccc12 | 90%
CC1=C(C/C=C(\C)CCC[C@H](C)CCC[C@H](C)CCCC(C)C)C(=O)c2ccccc2C1=O | 101%
O=S(=O)(OCCO)c1ccccc1 | 110%
COc1ccc(-c2nc3sccn3c2/C=C/C(=O)c2cc(OC)c(OC)c(OC)c2)cc1OC | -2.58% (active)
Cc1nc(NN)c([N+](=O)[O-])c(NN)n1 | 142%
COc1cc(/C=C2\C(=O)N(c3c(Cl)cccc3Cl)c3ccccc32)cc(OC)c1O | 102%
COc1cc(C2C3=C(COC3=O)N(CCO)c3cc4c(cc32)OCO4)cc(OC)c1O (configuration not stated) | -2.62% (active)
COc1ccccc1CNCCCCCCCCCCCCN1C(=O)c2ccc3c4c(ccc(c24)C1=O)C(=O)N(CCCCCCCCCCCCNCc1ccccc1OC)C3=O | -60.4% (active)
CCCCCCCCCCCCCCCC[N+]1(C)CCOCC1 | 48.8%
Cn1cc(C(=O)NCCC(=N)N)cc1NC(=O)CN=C(N)N | 108%
Nc1cccc2c(=S)c3ccccc3[nH]c12 | 64.5%
CCN1CCN(c2nc3ccccc3c3c(=O)c4cc(F)ccc4sc23)CC1 | 28.9%
Cc1ccc(N(CSc2ccc(Cl)cc2)CSc2ccc(Cl)cc2)cc1 | -22.4% (active)

Structure (SMILES) | growth
O=C1C(Cl)=C(NCCCN2CCOCC2)C(=O)c2ccccc21 | 110%
O=[N+]([O-])c1ccc(O)c2ncccc12 | 96%
O=C(Nc1ccccc1)Oc1cccc2cccnc12 | 119%
Cc1ccc(C)c2c1sc1nc3nc4sc5ccccc5n4c(=N)c3c(=O)n12 | 69.1%
O=C(c1ccccc1)C(Br)C(Br)c1cccc([N+](=O)[O-])c1 (configuration not stated) | 48.2%
COc1cc(/C=C2\C(=O)Nc3ccccc32)cc(OC)c1O | 52.5%
O=c1ccc2ccccc2o1 | 96.4%
Cc1nc(-c2ccccc2)cc2c(O)c(C(=O)N/N=C/Cc3ccccc3)[nH]c(=O)c12 | 94.5%
CN1CCc2cccc3c2C1Cc1ccc(O)c(O)c1-3 (configuration not stated) | 103%
COc1cccc(C2C3=C(COC3=O)N(CCO)c3cc4c(cc32)CCC4)c1 (configuration not stated) | -19.8% (active)
COc1cc(CNCCCN2C(=O)c3ccc4c5c(ccc(c35)C2=O)C(=O)N(CCCNCc2cc(OC)c(OC)c(OC)c2)C4=O)cc(OC)c1OC | -11.5% (active)
O=C1C=CC(=O)N1CCCCCCCCCCN1C(=O)C=CC1=O | 147%
CCCCC/C=C\C/C=C/CCCCCCCCNC(=O)Nc1ccc([N+](=O)[O-])cc1 | 83.7%
Clc1ccc(C2=NN(c3ccccc3)[C@H](c3cn(-c4ccccc4)nc3-c3ccccc3)C2)cc1 | 109%
OB(O)c1ccccc1 | 106%
COc1cccc2c(=O)c3c(sc12)c(NCCN(C)C)nc1ccccc13 | -15.7% (active)
O=C(N/N=C/c1ccc(F)cc1)c1[nH]c2ccc(I)cc2c1-c1ccccc1 | 39.1%
COc1ccc(-c2nc3sc(C)cn3c2/C=C/C(=O)c2cc(OC)c(OC)c(OC)c2)cc1 | 52.5%
